{
  "source": "PubChem BioAssay (Tox21)",
  "note": "Results filed as inconclusive are left out. A number with no mark means an inactive call. Calls of active or inactive are those of the source. Calls follow the shape of the dose curve; as a rule, active = well fitted curve in the direction sought with a large enough effect in the repeat runs; inconclusive = weak or mixed curves; inactive = no such curve, though single readings can be large; an effect the other way counts as inactive or inconclusive. Positions of bridges follow the written chain, without caps; N, C: chain ends. Non-standard residues stand in square brackets, D forms with d. Residues, ends and D or L forms follow the SMILES beside them. *: point of attachment. X1 = CC[C@@H](C)[C@@H](N)C1=N[C@H](C(=O)*)CS1; d(aIle) = CC[C@H](C)[C@@H](N)C(=O)O; dOrn = NCCC[C@@H](N)C(=O)O",
  "data": [
    {"target": "Nuclear receptor subfamily 1 group I member 2 (Homo sapiens) (UniProt O75469)", "test": "Human pregnane X receptor (PXR) activation by small molecules, qHTS assay (AID 1346985); also: nearly all actives have a fitted effect of over 40% in size; also: potency is read from the fitted curve at half-maximal effect; as to activation: % is scaled to controls: 0 for no effect and ±100 for the full control effect", "details": "DPX-2 HepG2 CYP3A4-luciferase, 24 h; series mostly up to 38.3 µM; activation: at the top concentration", "outline": "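DPX-2 cells (HepG2 co-transfected with a PXR response element and a CYP3A4-promoter luciferase construct) were seeded at 2,000 per well, rested 5 hr at 37C, then exposed to DMSO-dissolved compounds for 24 hr. Activation was read as luciferase luminescence.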", "values": [
      {"smiles": "NC(N)=NCc1cccc(I)c1", "activation": "4.09%"},
      {"smiles": "CCOc1cc(CC(=O)N[C@@H](CC(C)C)c2ccccc2N2CCCCC2)ccc1C(=O)O", "activation": "11.7% [at 17.1 µM]"},
      {"smiles": "O=C(O)COc1ccccc1/C=N/NC(=O)c1ccncc1", "activation": "-1.76%"},
      {"smiles": "CC12CCC(C[N+](C)(CCC[N+](C)(C)C)C1)C2(C)C", "note": "(stereo not given)", "activation": "16.4%"},
      {"smiles": "CN(C)CCC(O)(c1ccccc1)c1ccccc1Cl", "note": "(stereo not given)", "Potency": "15.8 µM (active)"},
      {"smiles": "CCN(CC)CCOC[C@H]1O[C@@H](O)[C@H](OCCN(CC)CC)[C@@H](O)[C@@H]1O", "activation": "-8.26%"},
      {"smiles": "CC[C@@H](C)[C@@H](N)C1=N[C@H](C(=O)N[C@@H](CC(C)C)C(=O)N[C@@H](CCC(=O)O)C(=O)N[C@@H](C(=O)N[C@@H]2CCCCNC(=O)[C@@H](CC(N)=O)NC(=O)[C@@H](CC(=O)O)NC(=O)[C@@H](Cc3cnc[nH]3)NC(=O)[C@@H](Cc3ccccc3)NC(=O)[C@@H]([C@H](C)CC)NC(=O)[C@@H](CCCN)NC2=O)[C@@H](C)CC)CS1", "note": "(X1-LE[d(aIle)][dK][dOrn][dI][dF][dH][dD][dN]; lactam 4-C)", "activation": "-4.51% [at 17.1 µM]"},
      {"smiles": "N=C(N)c1ccc(/C=C/c2ccc(C(=N)N)cc2O)cc1", "activation": "-11.7%"},
      {"smiles": "FC(F)(F)C(F)(F)C(F)(F)C(F)(F)C(F)(F)F", "activation": "-13.5%"},
      {"smiles": "CC[C@H](C)C(=O)O[C@H]1CCC=C2C=C[C@H](C)[C@H](CC[C@@H]3C[C@@H](O)CC(=O)O3)[C@H]21", "activation": "8.75%"},
      {"smiles": "N[C@H](CO)C(=O)O", "activation": "3.45%"},
      {"smiles": "CCC(NC(C)C)C(O)c1ccc(O)c(O)c1", "note": "(stereo not given)", "activation": "-2.43%"},
      {"smiles": "Cc1cc(-c2ccc(N=Nc3ccc4c(S(=O)(=O)O)cc(S(=O)(=O)O)c(N)c4c3O)c(C)c2)ccc1N=Nc1ccc2c(S(=O)(=O)O)cc(S(=O)(=O)O)c(N)c2c1O", "activation": "-9.24%"},
      {"smiles": "CO[C@H]1C[C@H](O[C@H]2[C@H](C)[C@@H](O[C@@H]3O[C@H](C)C[C@H](N(C)C)[C@H]3O)[C@@H](C)C[C@]3(CO3)C(=O)[C@H](C)[C@@H](O)[C@@H](C)[C@@H](C)OC(=O)[C@@H]2C)O[C@@H](C)[C@@H]1O", "activation": "3.47% [at 17.1 µM]"},
      {"smiles": "NCC1CCC(C(=O)O)CC1", "note": "(stereo not given)", "activation": "-4.01% [at 17.1 µM]"},
      {"smiles": "O=C(O)c1cc(=O)c2c3nc4ccccc4oc-3cc(=O)c2[nH]1", "activation": "-3.11%"},
      {"smiles": "C/C=C/C1=C(C(=O)O)N2C(=O)[C@@H](NC(=O)[C@H](N)c3ccc(O)cc3)[C@H]2SC1", "activation": "-2.57%"},
      {"smiles": "CO[C@H](C(=O)[C@@H](O)[C@@H](C)O)C1Cc2cc3cc(O[C@H]4C[C@@H](O[C@H]5C[C@@H](O)[C@H](O)[C@@H](C)O5)[C@@H](O)[C@@H](C)O4)c(C)c(O)c3c(O)c2C(=O)[C@H]1O[C@H]1C[C@@H](O[C@H]2C[C@@H](O[C@H]3C[C@](C)(O)[C@H](O)[C@@H](C)O3)[C@H](O)[C@@H](C)O2)[C@H](O)[C@@H](C)O1", "note": "(stereo not given in full)", "activation": "-7.03%"},
      {"smiles": "CCc1cn([C@H]2C[C@H](O)[C@@H](CO)O2)c(=O)[nH]c1=O", "activation": "-9.99%"},
      {"smiles": "O=C1c2ccccc2C(=O)C1c1ccc(F)cc1", "Potency": "12.6 µM (active)"},
      {"smiles": "NS(=O)(=O)c1cc(Cl)c(Cl)c(S(N)(=O)=O)c1", "activation": "5.34% [at 17.1 µM]"},
      {"smiles": "O=c1[nH]c(=O)n([C@H]2C[C@H](O)[C@@H](CO)O2)cc1/C=C/Br", "activation": "-5%"},
      {"smiles": "C(=C\\c1ccncc1)/c1ccccc1", "activation": "18.3%"},
      {"smiles": "CNC(=O)C[C@@H](N)C(=O)N[C@@H](C(=O)N[C@@H]1C(=O)N2[C@@H]1SC(C)(C)[C@@H]2C(=O)O)c1ccc(O)cc1", "activation": "-1.22%"},
      {"smiles": "CC1(C)S[C@@H]2[C@H](NC(=O)[C@@H](NC(=O)N3CCNC3=O)c3ccccc3)C(=O)N2[C@H]1C(=O)O", "activation": "-1.55% [at 17.1 µM]"},
      {"smiles": "O=C(CCCN1CCN2CCCC2C1)c1ccc(F)cc1", "note": "(stereo not given)", "activation": "19.6%"},
      {"smiles": "CSCCC(N)C(=O)O", "note": "(stereo not given)", "activation": "1.51%"},
      {"smiles": "O=C1c2ccccc2CN2C(=O)c3ccccc3CN12", "activation": "2.94%"},
      {"smiles": "CC(C)[N+]1(C)[C@@H]2CC[C@H]1CC(OC(=O)C(CO)c1ccccc1)C2", "note": "(stereo not given in full)", "activation": "8.06%"},
      {"smiles": "C[C@H](NCCc1ccc(O)cc1)[C@H](O)c1ccc(O)cc1", "activation": "-0.901%"},
      {"smiles": "O=P(O)(O)OP(=O)(O)OP(=O)(O)O", "activation": "-0.169%"}
    ]},
    {"target": "Cytochrome P450 2D6 (Homo sapiens) (UniProt P10635)", "sequence (P10635 whole entry, looked up)": "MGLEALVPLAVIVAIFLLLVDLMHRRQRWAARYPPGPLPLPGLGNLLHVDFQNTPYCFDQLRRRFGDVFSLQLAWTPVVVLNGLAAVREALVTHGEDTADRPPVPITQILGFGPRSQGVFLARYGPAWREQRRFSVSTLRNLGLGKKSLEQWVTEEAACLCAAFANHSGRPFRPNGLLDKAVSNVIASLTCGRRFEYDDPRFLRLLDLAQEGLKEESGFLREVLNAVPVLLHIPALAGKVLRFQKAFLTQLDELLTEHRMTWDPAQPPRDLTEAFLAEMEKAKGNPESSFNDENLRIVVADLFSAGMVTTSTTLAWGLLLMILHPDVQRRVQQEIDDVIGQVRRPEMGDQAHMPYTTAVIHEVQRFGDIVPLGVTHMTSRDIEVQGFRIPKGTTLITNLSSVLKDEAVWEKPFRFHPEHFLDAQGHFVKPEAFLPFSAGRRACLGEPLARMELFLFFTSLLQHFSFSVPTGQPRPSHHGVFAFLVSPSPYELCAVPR", "test": "Cytochrome P450 Family 2 Subfamily D Member 6 (CYP2D6) small molecule antagonists: luciferase reporter qHTS assay (AID 1671196); also: nearly all actives have a fitted effect of over 50% in size; also: potency is read from the fitted curve at half-maximal effect; as to activity change, negative = inhibition: % is scaled to controls: 0 for no effect and ±100 for the full control effect", "details": "P450-Glo CYP2D6 enzyme assay, luciferin luminescence, 1 h; series mostly up to 115 µM; activity change, negative = inhibition: at the top concentration", "outline": "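Quantitative HTS of Tox21 chemicals against CYP2D6 using a luminescent proluciferin substrate. After NADPH addition, 1 h room-temperature reaction; luminescence recorded 20 min post detection reagent.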", "units": {"activity change, negative = inhibition": "%"}, "values": [
      {"smiles": "CCCCCCCCOC(=O)c1cc(O)c(O)c(O)c1", "Potency": "11.2 µM (active)"},
      {"smiles": "c1ccc(C[P+](c2ccccc2)(c2ccccc2)c2ccccc2)cc1", "Potency": "0.252 µM (active)"},
      {"smiles": "Cc1c(Cl)c(=O)oc2cc(O)ccc12", "activity change, negative = inhibition": -14.5},
      {"smiles": "C=CCc1cc(S(=O)(=O)c2ccc(O)c(CC=C)c2)ccc1O", "Potency": "6.33 µM (active)"},
      {"smiles": "COc1cccc(-c2ccc(/C=C\\CN3CCCCCC3)cc2Cl)c1", "Potency": "2.51 µM (active)"},
      {"smiles": "CN1CCN(CCCN2c3ccccc3Sc3ccc(Cl)cc32)CC1", "Potency": "0.275 µM (active)"}
    ]},
    {"target": "Cytochrome P450 2C9 (Homo sapiens) (UniProt P11712)", "sequence (P11712 whole entry, looked up)": "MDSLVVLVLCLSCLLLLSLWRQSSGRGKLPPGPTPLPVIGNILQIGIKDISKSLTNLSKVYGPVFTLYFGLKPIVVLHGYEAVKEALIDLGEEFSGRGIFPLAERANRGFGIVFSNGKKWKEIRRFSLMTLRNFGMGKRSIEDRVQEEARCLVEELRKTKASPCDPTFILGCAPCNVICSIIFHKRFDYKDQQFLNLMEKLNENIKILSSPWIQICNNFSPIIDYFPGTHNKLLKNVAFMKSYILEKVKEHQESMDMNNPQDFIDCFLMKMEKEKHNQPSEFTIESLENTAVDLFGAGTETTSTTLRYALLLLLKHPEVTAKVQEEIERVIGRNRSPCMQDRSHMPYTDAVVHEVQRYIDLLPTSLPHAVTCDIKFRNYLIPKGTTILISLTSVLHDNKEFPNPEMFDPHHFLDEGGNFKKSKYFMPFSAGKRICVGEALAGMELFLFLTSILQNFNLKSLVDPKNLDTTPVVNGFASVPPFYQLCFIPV", "test": "Cytochrome P450 Family 2 Subfamily C Member 9 (CYP2C9) small molecule antagonists: luciferase reporter qHTS assay (AID 1671198); also: nearly all actives have a fitted effect of over 50% in size; also: potency is read from the fitted curve at half-maximal effect; as to activity change, negative = inhibition: % is scaled to controls: 0 for no effect and ±100 for the full control effect", "details": "P450-Glo CYP2C9 enzyme assay, luciferin luminescence; series mostly up to 115 µM; activity change, negative = inhibition: at the top concentration", "outline": "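Enzyme-substrate mix preincubated with compound 10 min at room temperature; reaction started with NADPH regeneration solution, 1 h 37C. Luminescent luciferin product read after 20 min detection reagent.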", "values": [
      {"smiles": "CCCCCCCCOC(=O)c1cc(O)c(O)c(O)c1", "Potency": "2.24 µM (active)"},
      {"smiles": "c1ccc(C[P+](c2ccccc2)(c2ccccc2)c2ccccc2)cc1", "activity change, negative = inhibition": "-17.2%"},
      {"smiles": "Cc1c(Cl)c(=O)oc2cc(O)ccc12", "activity change, negative = inhibition": "-16.8%"},
      {"smiles": "C=CCc1cc(S(=O)(=O)c2ccc(O)c(CC=C)c2)ccc1O", "Potency": "0.502 µM (active)"},
      {"smiles": "CC/C=C\\C/C=C\\C/C=C\\CCCCCCCC(=O)OC", "Potency": "28.3 µM (active)"},
      {"smiles": "COc1cccc(-c2ccc(/C=C\\CN3CCCCCC3)cc2Cl)c1", "Potency": "35.4 µM (active)"},
      {"smiles": "CN1CCN(CCCN2c3ccccc3Sc3ccc(Cl)cc32)CC1", "activity change, negative = inhibition": "15.6% [at 53 µM]"},
      {"smiles": "Nc1cccnc1N", "activity change, negative = inhibition": "-7.91%"}
    ]}
  ]
}
